Measured values published in PubChem BioAssay (NCATS).
Values without a mark were called inactive. Results filed as inconclusive are left out. Where a call stands in place of a potency, no number is given. Activity calls are given as the source filed them. Unless noted, calls come from the whole dose curve; as a rule, active = well fitted curve in the direction sought with a large enough effect; inconclusive = small, poorly fitted or top-dose-only effect, or another doubt; inactive = no such curve, though single readings can be large; an effect the other way counts as inactive or inconclusive.

What was measured:
[1] = target: Glutaminase kidney isoform, mitochondrial (Homo sapiens) (UniProt O94925); experiment: qHTS for Inhibitors of Glutaminase (GLS): LOPAC Validation (AID 624146); note: nearly all actives have a fitted effect of over 60% in size; note: potency is the fitted concentration of half-maximal effect
Procedure, shortened: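 hKGA in 45 mM KH2PO4 (pH 8.2), 0.02% Tween-20 with compound, then 1mM L-Glutamine (stock as added) plus glutamate oxidase/HRP/Amplex red coupling mix. Fluorescence read initially and after 30 min at RT; signal change reflects glutamate formation.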

[2] = qHTS of Trypanosoma Brucei Inhibitors: LOPAC Validation (AID 624147)
Procedure, shortened: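 Luminescent Kinase-Glo Plus end-point after 45 min room-temperature reaction of T. brucei pyruvate kinase started with 130 uM ADP (final). Buffer TEA 50 mM pH 7.2 with KCl, MgCl2, BSA, Tween-20; titration-based qHTS with fitted concentration-effect curves.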

[3] = target: Glucagon-like peptide 1 receptor (Homo sapiens) (UniProt P43220); experiment: qHTS of GLP-1 Receptor Agonists: LOPAC Validation (AID 624148);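 note: higher luminescence signal means agonism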
Procedure, shortened: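 HEK293 cells stably co-expressing GLP-1R and a cAMP-responsive luciferase reporter, plated 12 hours before compound, then incubated 4-6 hr at 37 deg C. Luminescence read 12 min after detection reagent.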

[4] = qHTS of Nrf2 Activators: LOPAC Validation (AID 624149)
Procedure, shortened: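 Following overnight seeding in 5% FBS OPTI-MEM, AREc32_Fluc cells receive compounds for a 24 hr incubation at 37 deg C with 5% CO2. Steady-Glo is added, and after 30 min at RT luminescence is recorded.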

[5] = HTS Assay for Allosteric Antagonists of the Human D2 Dopamine Receptor: Hit Validation in HTRF (AID 624455); note: potency is the fitted concentration of half-maximal effect;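 note: stable D1 dopamine receptor cell line scored for blocking the D1 response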
Procedure, shortened: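 Validation of hits used D1 receptor stably expressed in cells with HTRF detection of response inhibition; origin screen measured calcium flux following EC80 dopamine in a force-coupled, inducible Hek293 Trex D2 cell line.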

[6] = qHTS for compounds that reverse cellular toxicity of Amyloid beta (A-beta) peptide in yeast: LOPAC Validation Assay (AID 720559)
Procedure, shortened: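 OD600 growth readout after 48 hr at 30 C; A-beta-toxic yeast plus pinned compounds in medium. Normalization: DMSO = negative, equimolar FeCl3 + clioquinol = positive.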

[7] = qHTS for Activators of Parkin Expression: LOPAC Validation Assay (NLuc Reporter) (AID 720572)
Procedure, shortened: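 NLuc signal, read 10 min after reagent and following a prior FLuc read, is normalized to DMSO (0) and positive controls (100%). Cells: neuronal Parkin-promoter coincidence reporter line; compounds tested 7-point, 24 h, 37 C, 5% CO2.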

[8] = qHTS for Activators of Parkin Expression: LOPAC Validation Assay (FLuc Reporter) (AID 720573)
Procedure, shortened: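 FLuc luminescence read-out from a neuronal line expressing a Parkin-promoter-driven coincidence reporter. Cells treated 24 h at 37 C, 5% CO2 with compounds at 7 concentrations; signal increase normalized to DMSO and positive control.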

[9] = target: Arylsulfatase A (Homo sapiens) (UniProt P15289); experiment: qHTS screen for enhancers of Arylsulfatase A (ASA1): LOPAC Validation Assay (AID 720538)
Procedure, shortened: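 Read-out: fluorescence at Ex=525/Em=598 nm after 1N NaOH final stop. Patient fibroblasts carrying ASA-I179S had 48h compound exposure, then 14h room-temperature pNCS hydrolysis (0.5mM final) in lysis buffer. Signal increase = enhanced activity.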

[10] = qHTS assay for small molecule agonists of the antioxidant response element (ARE) signaling pathway (AID 651741; active = well fitted activation curve with a large enough effect in the signal ratio; the % refers to the signal ratio; note: potency is the fitted concentration of half-maximal effect)
Procedure, shortened: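 HepG2 ARE-bla reporter cells, 2,000/well; 5 h settle at 37 C/5% CO2; compound pin transfer (23 nL, DMSO); 16 h at 37 C; LiveBLAzer B/G FRET substrate, 2 h RT; fluorescence intensity read.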

[11] = qHTS assay for small molecule activators of the nuclear factor-kappa B (NF-kB) signaling pathway (AID 651749; active = well fitted activation curve with a large enough effect in the signal ratio; the % refers to the signal ratio; note: series mostly up to about 77 µM); settings: NF-kB-bla ME-180 cells, beta-lactamase FRET ratio, 16 h; hits give high values
Procedure, shortened: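 NF-kB-bla ME-180 cells, 2,000/well; 23 nL compound or DMSO pinned; 16 hr, 37C/5% CO2; beta-lactamase FRET read-out.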

[12] = qHTS assay for small molecule disruptors of the mitochondrial membrane potential - 1 hr assay (AID 651754; calls by dose curve; note: nearly all actives have a fitted effect of over 35% in size)
Procedure, shortened: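 In this qHTS format, a 1 hr compound treatment of HepG2 cells precedes Mito-MPS staining, and membrane potential is judged from aggregate (red) against monomer (green) fluorescence intensity.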

[13] = qHTS assay for small molecule disruptors of the mitochondrial membrane potential - 5 hr assay (AID 651755; calls by dose curve; note: nearly all actives have a fitted effect of over 40% in size)
Procedure, shortened: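 Read-out: ratiometric Mito-MPS fluorescence, green monomer (ex 490/em 535) vs red mitochondrial aggregate (ex 540/em 590). HepG2 cells treated 5 hr at 37C before 30 min dye loading.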

[14] = qHTS assay for environmental chemicals that activate the Aryl hydrocarbon Receptor (AhR) signaling pathway (AID 651777); settings: 1A2-DRE human hepatoma cells, luciferase, 24 h; activation: hits give high values; note: nearly all actives have a fitted effect of over 15% in size
Procedure, shortened: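 Human hepatoma 1A2-DRE cells stably carrying a DRE/CYP1A2 promoter–luciferase reporter, 1,200 cells/well, exposed to compound 24 hr at 37 C. Luciferase read by One-Glo luminescence after 30 min at room temperature; increased signal marks AhR activation.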

[15] = target: Peroxisome proliferator-activated receptor alpha (Homo sapiens) (UniProt Q07869); experiment: qHTS assay for small molecule agonists of the peroxisome proliferator-activated receptor alpha (PPARalpha) signaling pathway (AID 651778); settings: PathHunter PPARalpha complementation, chemiluminescence, 6 h; hits give high values
Procedure, shortened: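 Enzyme-fragment complementation assay in which ligand-bound PPARalpha translocates and forms an active enzyme that generates chemiluminescence. Cells were plated overnight, exposed to compound for 6 hr at 37 C, and then given detection reagent for 60 min at room temperature.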

[16] = qHTS assay for small molecule agonists of the antioxidant response element (ARE) signaling pathway measured by Nrf2-dependant transcriptional activity (AID 720636; active = well fitted curve in the direction sought with a large enough effect in the repeat runs; an effect the other way counts as inactive or inconclusive)
Procedure, shortened: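 ARE-luc HepG2 cells carrying an Nrf2-responsive luciferase reporter, in medium with 1% dialyzed FBS, exposed to compound for 16 hr at 37 C, 5% CO2. Luminescence read 30 min after ONE-Glo addition.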

Sequence of Arylsulfatase A (Homo sapiens) (P15289 whole entry, looked up): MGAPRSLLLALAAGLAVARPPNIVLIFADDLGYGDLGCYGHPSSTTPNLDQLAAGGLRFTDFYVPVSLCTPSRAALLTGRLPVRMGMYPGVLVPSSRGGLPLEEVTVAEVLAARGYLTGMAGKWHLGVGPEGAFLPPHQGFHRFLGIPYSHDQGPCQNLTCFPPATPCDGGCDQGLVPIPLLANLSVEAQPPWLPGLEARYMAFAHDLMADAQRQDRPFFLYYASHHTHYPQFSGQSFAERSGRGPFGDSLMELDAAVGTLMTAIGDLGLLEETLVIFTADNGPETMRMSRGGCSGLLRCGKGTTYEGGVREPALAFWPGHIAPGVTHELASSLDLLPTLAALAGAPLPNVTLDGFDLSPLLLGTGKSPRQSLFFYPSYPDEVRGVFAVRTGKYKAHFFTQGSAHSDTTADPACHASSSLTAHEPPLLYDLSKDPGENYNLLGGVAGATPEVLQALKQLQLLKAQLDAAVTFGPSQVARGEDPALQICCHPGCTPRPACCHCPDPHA
Sequence of Glucagon-like peptide 1 receptor (Homo sapiens) (P43220 whole entry, looked up): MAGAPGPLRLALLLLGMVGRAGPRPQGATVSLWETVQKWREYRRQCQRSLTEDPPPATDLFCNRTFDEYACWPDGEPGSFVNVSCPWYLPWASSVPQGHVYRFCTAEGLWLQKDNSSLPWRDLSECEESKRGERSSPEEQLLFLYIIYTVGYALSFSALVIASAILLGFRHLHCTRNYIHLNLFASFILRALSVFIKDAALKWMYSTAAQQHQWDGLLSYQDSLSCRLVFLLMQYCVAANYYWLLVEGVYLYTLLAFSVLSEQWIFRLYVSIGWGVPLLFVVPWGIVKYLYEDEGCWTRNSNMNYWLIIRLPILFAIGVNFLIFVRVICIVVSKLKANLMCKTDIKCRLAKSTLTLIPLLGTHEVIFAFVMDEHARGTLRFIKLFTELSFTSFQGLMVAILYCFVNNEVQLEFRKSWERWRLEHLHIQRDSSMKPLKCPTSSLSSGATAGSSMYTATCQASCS
Sequence of Glutaminase kidney isoform, mitochondrial (Homo sapiens) (O94925 whole entry, looked up, canonical isoform): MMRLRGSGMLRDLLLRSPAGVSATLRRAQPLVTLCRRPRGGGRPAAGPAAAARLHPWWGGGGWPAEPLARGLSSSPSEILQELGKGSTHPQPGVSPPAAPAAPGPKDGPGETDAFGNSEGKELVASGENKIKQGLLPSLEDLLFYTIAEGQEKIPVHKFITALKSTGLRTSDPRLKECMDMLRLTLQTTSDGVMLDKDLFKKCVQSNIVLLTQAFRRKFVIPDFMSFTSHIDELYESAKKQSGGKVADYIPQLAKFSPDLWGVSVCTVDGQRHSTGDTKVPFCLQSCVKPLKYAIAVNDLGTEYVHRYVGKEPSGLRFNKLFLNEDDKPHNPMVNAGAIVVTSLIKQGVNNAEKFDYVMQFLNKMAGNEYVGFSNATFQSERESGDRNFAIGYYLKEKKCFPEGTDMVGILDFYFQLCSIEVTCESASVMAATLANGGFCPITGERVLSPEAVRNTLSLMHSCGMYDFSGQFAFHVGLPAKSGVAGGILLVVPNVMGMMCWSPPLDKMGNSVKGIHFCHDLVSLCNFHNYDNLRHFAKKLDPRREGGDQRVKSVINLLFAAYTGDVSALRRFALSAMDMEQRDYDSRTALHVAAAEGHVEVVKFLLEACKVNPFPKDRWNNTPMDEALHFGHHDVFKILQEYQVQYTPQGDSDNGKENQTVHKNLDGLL
Sequence of Peroxisome proliferator-activated receptor alpha (Homo sapiens) (Q07869 whole entry, looked up, the tested form may be a part): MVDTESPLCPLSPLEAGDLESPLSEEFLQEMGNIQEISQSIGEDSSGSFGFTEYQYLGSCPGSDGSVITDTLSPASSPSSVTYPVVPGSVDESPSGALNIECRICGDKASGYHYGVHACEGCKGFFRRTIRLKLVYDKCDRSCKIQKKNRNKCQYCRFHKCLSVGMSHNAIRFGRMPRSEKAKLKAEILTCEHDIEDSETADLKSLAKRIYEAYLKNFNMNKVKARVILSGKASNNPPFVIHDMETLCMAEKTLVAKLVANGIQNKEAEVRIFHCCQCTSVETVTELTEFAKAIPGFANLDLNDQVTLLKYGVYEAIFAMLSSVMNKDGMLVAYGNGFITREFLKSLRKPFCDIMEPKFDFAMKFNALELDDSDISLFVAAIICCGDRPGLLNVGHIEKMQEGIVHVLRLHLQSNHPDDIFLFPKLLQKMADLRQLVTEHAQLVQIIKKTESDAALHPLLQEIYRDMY

| Compound | Potency [1] | Potency [2] | outcome [3] | Potency [4] | Potency [5] | outcome [6] | Potency [7] | outcome [8] | Potency [9] | Potency [10] | activation [11] | Potency [12] | Potency [13] | activation [14] | max response [15] | Potency [16] |
| --- | --- | --- | --- | --- | --- | --- | --- | --- | --- | --- | --- | --- | --- | --- | --- | --- |
| Cc1cc([C@@H]2CCCN2C)on1 | inactive | inactive | inactive | inactive | inactive | inactive | inactive | inactive |  |  |  |  |  |  |  |  |
| C[C@@H]1O[C@@H](O[C@H]2C[C@@H](O)[C@]3(CO)[C@@H]4C(CC[C@]3(O)C2)[C@@]2(O)CC[C@H]([C@@H]3COC(=O)C3)[C@@]2(C)C[C@H]4O)[C@H](O)[C@H](O)[C@H]1O (stereo partly drawn) | inactive | inactive | inactive | inactive |  | inactive | inactive | inactive |  |  |  |  |  |  |  |  |
| Oc1ccc2c3c1O[C@H]1c4[nH]c5ccccc5c4C[C@@]4(O)C(C2)N(CC2CC2)CCC314 (stereo partly drawn) |  | inactive | inactive | inactive | inactive |  |  |  |  |  |  |  |  |  |  |  |
| C[C@]12Cc3cn4c(nc3C=C1CCC1C2CC[C@@]2(C)[C@H]1CC[C@@]2(O)C#N)nc1ccccc14 (stereo partly drawn) | inactive | inactive | inactive | inactive | inactive | inactive |  | inactive | inactive |  |  |  |  |  |  |  |
| Clc1ccc(N2CC3CCC(C2)N3)nn1 | inactive | inactive | inactive | inactive | inactive | inactive | inactive | inactive |  |  |  |  |  |  |  |  |
| CCNC(=O)[C@H]1O[C@@H](n2cnc3c(N)ncnc32)[C@H](O)[C@@H]1O | inactive | inactive | inactive | inactive | inactive | inactive | inactive | inactive |  |  |  |  |  |  |  |  |
| CC(=O)NBr | inactive | inactive | inactive | inactive | inactive | inactive | inactive | inactive |  |  |  |  |  |  |  |  |
| COc1ccc(OC)c(C(O)C(C)N)c1 (stereo not drawn) | inactive | inactive | inactive | inactive |  | inactive | inactive | inactive |  |  |  |  |  |  |  |  |
| CCCN1CCc2cc(O)cc3c2[C@H]1Cc1ccc(O)c(O)c1-3 | 1410 nM (active) | inactive | inactive | inactive | 65.1 nM (active) | inactive | inactive | inactive |  |  |  |  |  |  |  |  |
| N#CCCN | inactive | inactive | inactive | inactive | inactive | inactive | inactive | inactive |  |  |  |  |  |  |  |  |
| Clc1cc(I)cc(Cl)c1NC1=NCCN1 | inactive | inactive | inactive | inactive |  | inactive | inactive | inactive | inactive |  |  |  |  |  |  |  |
| CC(C)(C)c1cc(C=C(C#N)C#N)cc(C(C)(C)C)c1O | 12600 nM (active) |  | inactive | inactive | inactive | inactive | inactive | inactive | inactive |  |  |  |  |  |  |  |
| COc1ccc2c(c1)c(CCN1CCOCC1)c(C)n2C(=O)c1cccc(Cl)c1Cl | inactive | inactive | inactive | inactive | inactive | inactive | inactive | inactive |  |  |  |  |  |  |  |  |
| NCC(O)c1cc(O)c(O)cc1F (stereo not drawn) | inactive | inactive | inactive | inactive | 326 nM (active) | inactive | inactive | inactive |  |  |  |  |  |  |  |  |
| O=C1C=CC(=O)C=C1 | inactive |  | inactive | inactive | inactive | inactive | inactive | inactive |  | 47300 nM (active) | -1.25% | inactive | inactive | 1.56% | -5.62% | inactive |
| CN1CCc2cccc(Cl)c2CC1 | inactive | inactive | inactive | inactive |  | inactive | inactive | inactive | inactive |  |  |  |  |  |  |  |
